This test concerns Aerobactin synthetase IucA (Klebsiella pneumoniae hvKP1). The experiment in a line: IucA enzyme inhibition, primary screen, biochemical, Spectrum library (AID 1346200).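 Further: 100% = wells without compound and 0% = wells lacking enzyme.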 The note with it: malachite green pyrophosphate, A620, at 8 µM, stronger effect = lower value.

Values without a mark were called inactive. How the calls were made is not given here.

With `CCN(CC)CCOc1ccc2c(c1)C(=O)c1cc(OCCN(CC)CC)ccc1-2`, the activity remaining is 118%.
The result for `C[C@]12CCC(=O)C=C1C=CC1C2CC[C@@]2(C)C1CC[C@@]21CCC(=O)O1` (stereo partly drawn) reads 119%; that for `CC(C(=O)O)c1ccc(N2Cc3ccccc3C2=O)cc1` (stereo not drawn), 103%; that for `COC(=O)[C@@H]1OC(=O)C2OC23[C@@]1(C)CCC1[C@@]2(C)CCC(=O)C(C)(C)C2C[C@@H](OC(C)=O)[C@]13C` (stereo partly drawn), 112%.
Then `CC(=O)OCC(=O)[C@H]1CCC2C3CCC4=CC(=O)CC[C@]4(C)C3CC[C@@]21C` (stereo partly drawn), with 111%.
The result for `CC[C@H]1OC(=O)[C@H](C)[C@@H](O[C@H]2C[C@@](C)(OC)[C@@H](O)[C@H](C)O2)[C@H](C)[C@@H](O[C@@H]2O[C@H](C)C[C@H](N(C)C)[C@H]2O)[C@](C)(O)C[C@@H](C)/C(=N\OCOCCOC)[C@H](C)[C@@H](O)[C@]1(C)O` reads 118%.
Take `Nc1cc(C(Cl)=C(Cl)Cl)c(S(N)(=O)=O)cc1S(N)(=O)=O`: the activity remaining was 104%.
Turning to `CON`, the activity remaining was 103%.
`CC(C)[C@@H]1CC[C@@H](C)CC1=O`: the activity remaining is 120%.
Then `COc1ccc2c(c1)OCC(Cc1ccc(OC)c(OC(C)=O)c1)C2=O` (stereo not drawn), with 113%; and `Nc1c2ccccc2nc2ccccc12`, with 118%; and `C=CC1=C(C(=O)O)N2C(=O)[C@@H](NC(=O)/C(=N\O)c3csc(N)n3)[C@H]2SC1` (stereo in doubt), with 103%.
As to `Nc1nccs1`, the activity remaining is 89.3%.
The result for `C[C@@H]1CC[C@@]23CCC4(C)[C@@](C=CC5[C@@]6(C)CCC(=O)C(C)(C)C6CC[C@]54C)(OC2=O)C3[C@H]1C` (stereo partly drawn) reads 112%; that for `COc1ccnc(CS(=O)c2nc3ccc(OC(F)F)cc3[nH]2)c1OC` (stereo not drawn), 127%.
The result for `CC1(C)O[C@@H]2CC3C4C[C@H](F)C5=CC(=O)C=C[C@]5(C)[C@@]4(F)[C@@H](O)C[C@]3(C)[C@]2(C(=O)CO)O1` (stereo partly drawn) reads 99.1%; that for `O=c1c(O)c(-c2ccc(O)c(O)c2)oc2cc(O)ccc12`, 101%; that for `C=CC(C1=CC(=O)C(OC)=CC1=O)c1ccc(O)cc1` (stereo not drawn), 120%.
On to `CN(C/C=C/C#CC(C)(C)C)Cc1cccc2ccccc12`, for which the activity remaining is 114%.
As for `CC(=O)c1ccc[nH]1`, the activity remaining is 98.2%.
The result for `CC(=O)OCC(COC(C)=O)OC(C)=O` reads 126%; that for `N#Cc1ccc2c(c1)N(CCCN1CCC(O)CC1)c1ccccc1S2`, 111%.
For the molecule `CCN(CC)CCNc1ccc(CO)c2sc3ccccc3c(=O)c12`, the activity remaining was 114%.
Then `CO[C@@]12[C@@H]3NC3CN1C1=C(C(=O)C(N)=C(C)C1=O)[C@@H]2COC(N)=O` (stereo partly drawn), with 95.4%.
As for `CC1=C(C/C=C(\C)CCC[C@H](C)CCC[C@H](C)CCCC(C)C)C(=O)c2ccccc2C1=O`, the activity remaining is 114%.
The result for `CC1(C)O[C@H]2[C@H](O)C[C@](O)(C(N)=O)C[C@H]2O1` reads 109%; that for `COc1cc(OC)c2c(=O)c(O)c(-c3ccc(OC)c(OC)c3)oc2c1`, 107%; that for `COc1c2ccccc2nc2occc12`, 115%.
Take `C=C1CCC2[C@](C)(CO)[C@H](O)CC[C@@]2(C)[C@@H]1C/C=C1/C(=O)OC[C@H]1O` (stereo partly drawn): the activity remaining is 108%.
On to `CC1(C)C2CC[C@]3(C)C(C(=O)C=C4[C@@H]5C[C@@](C)(C(=O)O)CC[C@]5(C)CC[C@]43C)[C@@]2(C)CC[C@@H]1O` (stereo partly drawn), for which the activity remaining is 126%.
Then `COc1cc([C@@H]2c3cc4c(cc3[C@H](O)[C@H]3COC(=O)[C@@H]23)OCO4)cc(OC)c1OC`, with 82.7%.
The result for `C#C[C@]1(O)CCC2C3CCC4=Cc5oncc5C[C@]4(C)C3CC[C@@]21C` (stereo partly drawn) reads 120%; that for `C[N+](C)(C)CC(O)CC(=O)O` (stereo not drawn), 99.1%; that for `O=C(O)c1cc(=O)c2ccccc2o1`, 110%.
The result for `CC(C)=CCc1c(O)cc2oc(C)cc(=O)c2c1O` reads 118%; that for `CC(=O)O[C@H]1CCC2(C)C3=C(CCC2C1(C)C)[C@@]1(C)CC[C@@H](C(C)CCC=C(C)C)[C@]1(C)CC3` (stereo partly drawn), 109%.
As for `CC(C(=O)O)c1ccc(C(=O)c2cccs2)cc1` (stereo not drawn), the activity remaining was 104%.
Then `CC(=O)N=c1sc(S(N)(=O)=O)nn1C`, with 86.3%; and `C[C@]12CCC3c4ccc(OC(=O)c5ccccc5)cc4CCC3C1CCC2=O` (stereo partly drawn), with 116%; and `CCN(CC)CCOC(=O)C(Cc1cccc2ccccc12)CC1CCCO1` (stereo not drawn), with 99.1%.
Then `COC(=O)[C@@H]1OC(=O)C2OC23[C@@]1(C)CCC1[C@]2(C)C(C[C@H](O)[C@]13C)C(C)(C)[C@H](OC(C)=O)C[C@@H]2OC(C)=O` (stereo partly drawn), with 111%; and `C[C@@H]1CC2C3C[C@H](F)C4=CC(=O)C=C[C@]4(C)[C@@]3(F)[C@@H](O)C[C@]2(C)[C@@]1(O)C(=O)CO` (stereo partly drawn), with 113%.
Then `CO[C@@H]1[C@@H](O[C@@H]2O[C@H](C)[C@@H](O[C@H]3C[C@@](C)(O)[C@H](O)[C@H](C)O3)[C@H](N(C)C)[C@H]2O)[C@@H](CC=O)C[C@@H](C)[C@@H](O[C@H]2CC[C@H](N(C)C)[C@@H](C)O2)/C=C/C=C/C[C@H](C)OC(=O)C[C@H]1O`, with 96.2%.

Values taken from PubChem BioAssay.
